Screening results (PubChem BioAssay)
Only some compounds are listed: those with a hit (about 21% of all), similar ones and a draw of the others.
TDP1 cell CPT – qHTS for Inhibitors of human tyrosyl-DNA phosphodiesterase 1 (TDP1): qHTS in cells in presence of CPT; chicken DT40 Tdp1-/-;hTDP1 cells + 20 nM CPT, ATP luminescence, 48 h; Potency, µM (series often up to 46.2 µM), actives largely listed as inhibitors; actives 12% (n = 420,000); also: nearly all actives have a fitted effect of over 55% in size
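Chicken DT40 Tdp1-/- cells stably complemented with human TDP1 were seeded at 400 cells/well in medium containing 20 nM camptothecin, exposed to pin-transferred compounds, and grown at 37 °C for at least 48 hr. Viability was read as ATP luminescence.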
IL1B secr inh – qHTS for Inhibitors of Inflammasome Signaling: IL-1-beta AlphaLISA Primary Screen. AID 743279, 2014. activity change, % at 57.5 µM. THP-1 LPS/ATP IL-1B secretion, AlphaLISA, 16 h; stronger effect = lower value. actives 4.7% (n = 360,000); in the data active = activity change below about -50%; inconclusive = mostly about -30% to -49%
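Secreted IL-1B measured by AlphaLISA bead assay after 16 h compound exposure of THP-1 cells; compounds (final up to 57.5 uM) added 1 h before LPS (250 ng/mL) and ATP (1.25 mM) stimulation; lower signal means less secretion.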
VP16 counter – VP16 counterscreen qHTS for inhibitors of ROR gamma transcriptional activity | Drosophila S2 Gal4-VP16 UAS-luciferase, luminescence, 20 h | Potency, µM (series often up to 53.6 µM), hits mostly inhibitors | actives 3.5% (n = 310,000) | AID 2546, 2010;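 also: Gal4-VP16 expression switched on by copper sulfate through the metallothionein promoter; nearly all actives have a fitted effect of over 50% in size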
ELG1 DNA repair – qHTS screen for small molecules that inhibit ELG1-dependent DNA repair in human embryonic kidney (HEK293T) cells expressing luciferase-tagged ELG1. actives 2.3% (n = 330,000). HEK293T ELG1-luciferase reporter, luminescence, 16 h; DNA damage induced by 5-fluorouridine. AID 504467, 2011. Potency, µM (doses to about 46.1 µM), usual class: inhibitors; also: nearly all actives have a fitted effect of over 55% in size
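DMSO vehicle served as the neutral condition. Each well held 2,000 cells given 5-fluorouridine plus compound; after 16 hr at 37 °C/5% CO2, ONE-Glo was added and luciferase measured 30 min later.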
RORg inh – qHTS for inhibitors of ROR gamma transcriptional activity | Nuclear receptor ROR-gamma (Mus musculus), P51450 | Drosophila S2 Gal4-RORgamma UAS-luciferase reporter, 20 h | Potency, µM (titrated, usually from 53.6 µM), actives largely listed as inhibitors | actives 5.4% (n = 310,000) | AID 2551, 2010; also: nearly all actives have a fitted effect of over 60% in size
Target sequence (P51450 whole entry, looked up, the tested form may be a part): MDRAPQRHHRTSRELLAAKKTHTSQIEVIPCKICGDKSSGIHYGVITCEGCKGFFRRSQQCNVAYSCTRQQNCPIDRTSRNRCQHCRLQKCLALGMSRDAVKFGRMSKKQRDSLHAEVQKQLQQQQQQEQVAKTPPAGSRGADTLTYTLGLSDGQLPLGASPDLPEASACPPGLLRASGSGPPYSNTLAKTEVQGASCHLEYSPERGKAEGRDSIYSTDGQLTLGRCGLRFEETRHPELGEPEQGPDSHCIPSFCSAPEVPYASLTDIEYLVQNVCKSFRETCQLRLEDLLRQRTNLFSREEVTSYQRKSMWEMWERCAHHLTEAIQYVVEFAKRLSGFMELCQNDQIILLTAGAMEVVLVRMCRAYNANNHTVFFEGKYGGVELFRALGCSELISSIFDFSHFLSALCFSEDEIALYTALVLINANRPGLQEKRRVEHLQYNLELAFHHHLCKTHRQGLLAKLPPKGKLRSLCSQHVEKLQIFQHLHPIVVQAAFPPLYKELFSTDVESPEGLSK
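Drosophila S2 cells stably expressing Gal4-DBD/mouse RORγ fusion under metallothionein promoter plus UAS-luciferase; compound 1 h, then 700 uM CuSO4 induction for 20 h at ambient temperature; inhibition read as reduced luminescence.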
DT40 TDP1 no CPT – qHTS for Inhibitors of human tyrosyl-DNA phosphodiesterase 1 (TDP1): qHTS in cells in absence of CPT. DT40 Tdp1-/- hTDP1 cells, no CPT, ATP luminescence, 48 h. Potency, µM (doses to about 46.2 µM), usual class: inhibitors. actives 15% (n = 420,000); also: nearly all actives have a fitted effect of over 55% in size
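No-CPT arm: Tdp1-/-;hTDP1 DT40 cells (400/well) plus compounds, incubated ≥48 hr at 37 °C. Readout CellTiter-Glo luminescence.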
A number is an active result; - = inactive; ? = inconclusive; . = no result given. Unless noted, calls follow the shape of the dose curve; as a rule, active = well fitted curve in the direction sought with a large enough effect; inconclusive = small, poorly fitted or top-dose-only effect, or another doubt; inactive = no such curve, though single readings can be large; an effect the other way counts as inactive or inconclusive.

SMILES	TDP1 cell CPT	IL1B secr inh	VP16 counter	ELG1 DNA repair	RORg inh	DT40 TDP1 no CPT
CCN(CC)c1ccc2c(-c3ccc(S(=O)(=O)O)cc3S(=O)(=O)[O-])c3ccc(=[N+](CC)CC)cc-3oc2c1	?	-	?	-	-	7.3µM
O=C(NCc1ccc(F)cc1)c1cc(C2CCCCN2S(=O)(=O)Cc2ccccc2)on1 (stereo not drawn)	?	-	.	.	.	?
COC(=O)C1=CC(C(=O)c2cccs2)=NN(c2ccc(OC)cc2)C1C(=O)OC (stereo not drawn)	?	-69	-	-	-	?
Cc1ccc(C)c(S(=O)(=O)Nc2ccc(S(=O)(=O)Nc3onc(C)c3C)cc2)c1	-	-	-	-	-	-
COc1ccc(NS(=O)(=O)c2ccc(-c3cnc(C4CC4)o3)cc2)cc1Cl	0.651µM	.	.	.	.	1.46µM
C[N+](C)(C)C/C=C1/COCO1	18µM	-	-	-	-	?
CCN(CC(=O)NCc1cccs1)C(=O)c1ccc(-c2cccc(C(F)(F)F)c2)o1	?	-79.5	.	?	.	?
Cc1cccc(NC(=O)CSc2cc(C)c(C#N)c3nc4ccccc4n23)c1	18µM	-	?	?	0.79µM	12µM
O=S(=O)(NCC(c1ccc2c(c1)OCO2)N1CCOCC1)c1ccc(Br)cc1 (stereo not drawn)	16.4µM	-	.	-	.	20.6µM
CC(=O)N(Cc1nc2sc(C)c(C)c2c(=O)[nH]1)C1CCCC1	20.6µM	-	?	-	10µM	?
Cc1ccc(NC(=O)Cn2c(-c3nonc3N)nc3ccccc32)c(Br)c1	-	.	.	.	.	?
CC(=O)O[C@H](C(=O)O[C@@H]1C[C@@H](CCC[C@H]2O[C@H](C(=O)OC(C)C)CC[C@@H]2C)O[C@@H](CC#N)C1)c1ccccc1	.	.	-	.	-	.
COc1cccc(C(O)c2ncc(-c3ccc(Cl)cc3)[nH]2)c1 (stereo not drawn)	?	-	.	.	.	?
CCCCN(C=O)c1c(CC)nc2ccc(C(=O)N3CCN(C(C)=O)CC3)cn12	-	-	.	.	.	-
COC(=O)c1sc(NC(=O)c2ccc(Cn3cc(Cl)cn3)o2)c(C#N)c1C	16µM	-	-	?	-	?
CN(C)c1ccc(C(=N)Cc2ccc3ccccc3n2)cc1	21µM	-	.	.	.	?
O=S(=O)(c1ccc(F)c(F)c1)N1CCCc2ccccc21	-	-	-	-	-	?
Cc1ccc(NC(=O)CSc2nc3ncc(Cl)cc3[nH]2)c(C)c1	?	-	-	-	-	-
COCCCn1c(=S)[nH]c2ncccc2c1=O	-	-	-	-	11µM	-
O=[N+]([O-])c1ccccc1/C=C/C=N/Nc1ccc(S(=O)(=O)Nc2ccc(Cl)cc2)cc1[N+](=O)[O-]	16.4µM	-	-	?	-	18.4µM
CCc1ccc(NC(=O)Cn2nnc(C(=O)Nc3cc(C)ccc3OC)c2N)cc1	-	.	.	.	.	-
CCCc1cc(NC(=O)COC(=O)c2ccc(O)cc2O)n(-c2ccccc2)n1	?	-	.	?	.	?
COC(=O)c1ccc(N2CCN(c3ccccc3)CC2)c(N)c1	?	-	-	?	-	?
O=C1O[C@@H]2[C@@H](O)[C@H](O)O[C@@H]2[C@H]1O	-	.	.	.	.	-
Cn1nc(C#N)c(=O)[nH]c1=O	-	-	.	.	.	-
COc1cccc(/C=C2\SC(=S)N(CCC(=O)NC3C=CS(=O)(=O)C3)C2=O)c1 (stereo not drawn)	?	-67	-	4.6µM	-	?
NC(=O)c1cccc2c1-c1ccccc1/C2=N/NC(N)=S	-	-	?	-	?	?
